# Data: PubChem BioAssay AID1942 (Johns Hopkins Ion Channel Center, 2009)
# In all, about 2,400 compounds went through this assay and about 580 (24%) were called active. These entries were drawn from the full list. A number with no mark means an inactive call.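 How the source made its calls: active means activity change at or above the mean plus 3 SD of buffer wells without dofetilide, per plate; inactive means the rest.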
# Target: Potassium voltage-gated channel subfamily KQT member 2 (Rattus norvegicus) (UniProt O88943)
# Sequence (O88943 whole entry, looked up): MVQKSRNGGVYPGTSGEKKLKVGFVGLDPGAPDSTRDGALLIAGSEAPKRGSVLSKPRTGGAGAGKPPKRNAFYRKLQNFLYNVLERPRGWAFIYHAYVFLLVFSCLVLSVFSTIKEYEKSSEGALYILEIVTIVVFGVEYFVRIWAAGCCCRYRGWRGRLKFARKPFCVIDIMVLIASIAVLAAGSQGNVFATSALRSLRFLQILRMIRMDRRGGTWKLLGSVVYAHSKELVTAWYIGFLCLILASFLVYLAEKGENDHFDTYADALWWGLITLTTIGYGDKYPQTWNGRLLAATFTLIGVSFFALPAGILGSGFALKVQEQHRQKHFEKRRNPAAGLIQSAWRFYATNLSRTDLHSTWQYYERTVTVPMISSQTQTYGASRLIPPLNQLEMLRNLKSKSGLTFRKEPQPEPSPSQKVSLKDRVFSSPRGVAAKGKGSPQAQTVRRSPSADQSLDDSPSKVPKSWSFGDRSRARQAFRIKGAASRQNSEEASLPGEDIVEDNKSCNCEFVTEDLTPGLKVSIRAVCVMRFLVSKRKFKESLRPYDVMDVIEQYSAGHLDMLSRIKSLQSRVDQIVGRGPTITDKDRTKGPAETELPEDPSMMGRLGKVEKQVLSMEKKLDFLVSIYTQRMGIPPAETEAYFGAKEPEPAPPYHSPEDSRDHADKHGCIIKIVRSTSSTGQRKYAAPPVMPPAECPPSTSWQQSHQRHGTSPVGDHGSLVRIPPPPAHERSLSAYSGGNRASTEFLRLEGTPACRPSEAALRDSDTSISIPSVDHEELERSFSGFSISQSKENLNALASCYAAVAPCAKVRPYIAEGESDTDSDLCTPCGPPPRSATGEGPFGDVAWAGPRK
# Experiment: KCNQ2 potentiation in CHO cells – cell-based, FluxOR thallium flux, counter-screen for hERG block protector project, confirmation (AID 1942);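 further: normalized value minus buffer-control mean plus three SD of buffer wells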
# Settings: FluxOR thallium flux fluorescence, at 10 µM, hits give high values
row,Structure (SMILES),"activity change, less the hit threshold"
1,CC1CCN(C(=O)CSc2nnc(CNC(=O)c3ccco3)o2)CC1,-12.8%
2,Cn1c(=O)c2sc3c(c2n(CC(=O)Nc2ccccc2)c1=O)COC(C)(C)C3,-11.1%
3,O=C(C1CCN(S(=O)(=O)c2cc(Cl)ccc2Cl)CC1)N1CCOCC1,-26%
4,CCC1(c2ccc(Cl)cc2)NC(=S)N(c2ccc(C)cc2)N1 (stereo not drawn),83.8% (active)
5,CC1c2nc3ccccc3n2C(CC(=O)NCCCN2CCOCC2)C(=O)N1Cc1ccccc1 (stereo not drawn),-19.4%
6,Cc1cc(C(=O)NP(=O)(N2CCOCC2)N2CCOCC2)c(C)n1-c1ccc(Br)cc1,-22%
7,S=C(N/N=C/c1cccc2ccccc12)Nc1cccc(Cl)c1,-17.2%
8,COc1ccc(/C=C/C(=O)Nc2ccccc2C(=O)O)cc1OC,4.9% (active)
9,CC(C)(C)c1cc(-c2n[nH]c(=S)n2-c2ccccc2F)n[nH]1,11.5% (active)
10,CC(C1CC2CCC1C2)n1c(-c2cccs2)n[nH]c1=S (stereo not drawn),-7.9%
11,COc1ccc(NC(=O)C(=O)NNC(=O)COc2ccc(OC)cc2)cc1,-24.3%
12,O=[N+]([O-])c1ccccc1OCCNCc1ccccc1,-14.6%
13,Cc1ccc(CNS(=O)(=O)c2ccc(C(F)(F)F)cc2)n1C,-26.5%
14,O=C1CCCN1C(=O)COc1ccccc1[N+](=O)[O-],-15.5%
15,Cc1nc(-c2nc(-c3c(C(=O)NNC(=O)c4ccc(Cl)cc4)noc3C)cs2)cs1,-1.2%
16,O=C(O)C1CCN1C1CCCCC1 (stereo not drawn),-22.9%
17,O=C1C=C(Nc2cccc3cccnc23)c2ccccc2C1=O,-8.1%
18,CNC(=O)c1c(O)c2cccc3c2n(c1=O)CC3,-22.2%
19,Cc1cccc(C(=O)NNC(=S)NC(=O)c2ccccc2)c1,-4.5%
20,CCOC(=O)c1sc2nc(C)[nH]c(=S)c2c1C,4.9% (active)
21,CCc1ccc(/C=N/NC(=O)c2nnn(-c3nonc3N)c2C(C)C)cc1,-25.3%
22,CC(=O)Nc1ccc(S(=O)(=O)N2CCC(C(=O)O)CC2)cc1,-26.7%
23,CC(C)CCNC(=O)CCc1nnc(Cc2c[nH]c3ccccc23)o1,-15.1%
24,CCc1ccc(C(=O)CSc2nc3ccccc3c(=O)[nH]2)cc1,-15.1%

row,Structure (SMILES),"activity change, less the hit threshold"
1,Cc1ccc(C(=O)CC(=O)c2cccc(F)c2)c(O)c1,-14.8%
2,CC(Oc1ccc(Cl)cc1Cl)C(=O)Nc1cccnc1 (stereo not drawn),-25.1%
3,O=C(CSc1nc(N2CCCCC2)nc(N2CCCCC2)n1)c1ccccc1,31.5% (active)
4,CC(C)C(=O)N(c1ccc(F)cc1)C1C=CS(=O)(=O)C1 (stereo not drawn),-12.6%
5,Nc1nc2n(n1)C1(CCCCC1)C1=C(CCCC1)N2,-18.5%
6,CCC1(c2ccc(Cl)cc2)NC(=S)N(c2ccc(C)c(C)c2)N1 (stereo not drawn),101% (active)
7,COc1ccc(N2CCN(S(=O)(=O)c3ccc(Br)s3)CC2)cc1,-14.9%
8,CCCOc1ccc(-c2c(=O)n(O)c3ccccc3[n+]2[O-])cc1,71.1% (active)
9,O=C(O)CCCN1C(=O)C2C3c4ccccc4C(c4ccccc43)[C@@H]2C1=O (stereo partly drawn),-24.6%
10,CCCCC(=O)Nc1ccc(NCc2ccc(C)s2)cc1,42.5% (active)
11,Cc1ccccc1CC(=O)NC1CCN(Cc2ccccc2)CC1,-25.3%
12,COc1cc(/C=C2/C(=O)NN(c3ccccc3)C2=O)cc(Br)c1O,-17.5%
13,Cc1cccc(NC(=O)CCNC(=O)c2ccco2)c1C,-12.3%
14,Fc1cccc2sc(Nc3nnc(-c4ccccc4)o3)nc12,79.5% (active)
15,O=C(N/N=C1/C(=O)c2cccc3cccc1c23)c1ccc(Cl)cc1,73.4% (active)
16,CCOC(=O)C1=C(C)NC(=O)NC1c1cccc(OC)c1OCc1ccccc1Cl (stereo not drawn),-15.6%
17,CCOc1cc(N2CCOCC2)c(OCC)cc1NC(=O)CCC1CCCC1,75.8% (active)
18,COc1ccc(-n2c(SCc3ccccn3)nc3c(c2=O)SCC3)cc1OC,-2.7%
19,COc1ccc(S(=O)(=O)c2snnc2C)cc1,-14.8%
20,Cc1[nH]c(=O)[nH]c(=O)c1S(=O)(=O)N1CCC(C(=O)NC(C)c2ccccc2)CC1 (stereo not drawn),-19.6%
21,CCCOc1ccc(C(=O)NNC(=S)NC(=O)c2cccs2)cc1,-34.1%
22,CCCCc1c(O)nc(SCC(=O)N2CCOCC2)[nH]c1=O,-9.9%
23,CN(C)Cc1c(C(=O)N/N=C/c2ccccc2OCc2c(F)cccc2Cl)nnn1-c1nonc1N,-28.3%
24,CCCc1nnc(NC(=O)CN2CCOCC2)s1,-18.7%
